A selection: hits, their analogues and other compounds. The true share with any hit is near 0.49%.
Apoferritin bind = qHTS Assay for Identification of Novel General Anesthetics; apoferritin/1-aminoanthracene competitive binding, fluorescence; Potency, µM (top dose mostly 77.5 µM), without a hit: at the top dose activity change, negative = displacement, actives largely listed as inhibitors; Ferritin light chain (Equus caballus), P02791; hit rate 0.074% among 350,000; also: potency is read from the fitted curve at half-maximal effect; % is scaled to controls: 0 for no effect and ±100 for the full control effect; nearly all actives have a fitted effect of over 20% in size
Target sequence (P02791 2-175 limits assumed): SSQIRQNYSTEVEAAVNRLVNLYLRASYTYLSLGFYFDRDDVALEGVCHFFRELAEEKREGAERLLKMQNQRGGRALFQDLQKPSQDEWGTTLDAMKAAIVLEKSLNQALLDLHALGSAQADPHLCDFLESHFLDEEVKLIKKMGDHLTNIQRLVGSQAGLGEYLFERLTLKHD
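10 uM apoferritin + 50% sat. 1-AMA, PBS; cpd 10 min RT; Ex380/Em535 endpoint; normalized to free probe vs complex; 4-param Hill fit; propofol titration as pos. ctrl.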
Vif-APOBEC3G blk = qHTS for Inhibitors of Vif-A3G Interactions: qHTS | DNA dC->dU-editing enzyme APOBEC-3G (Homo sapiens), Q9HC16 | HeLa A3G-eYFP + Vif (tagged APOBEC3G with the HIV-1 protein that degrades it), YFP fluorescence, overnight | Potency, µM (titrated, usually from 46.1 µM), for the others: at the top dose activity, negative = active, actives largely listed as inhibitors | hit rate 0.076% among 410,000 | AID 602310, 2012; also: potency is read from the fitted curve at half-maximal effect; % is scaled to controls: 0 for no effect and ±100 for the full control effect; nearly all actives have a fitted effect of over 60% in size
Target sequence (Q9HC16 whole entry, looked up): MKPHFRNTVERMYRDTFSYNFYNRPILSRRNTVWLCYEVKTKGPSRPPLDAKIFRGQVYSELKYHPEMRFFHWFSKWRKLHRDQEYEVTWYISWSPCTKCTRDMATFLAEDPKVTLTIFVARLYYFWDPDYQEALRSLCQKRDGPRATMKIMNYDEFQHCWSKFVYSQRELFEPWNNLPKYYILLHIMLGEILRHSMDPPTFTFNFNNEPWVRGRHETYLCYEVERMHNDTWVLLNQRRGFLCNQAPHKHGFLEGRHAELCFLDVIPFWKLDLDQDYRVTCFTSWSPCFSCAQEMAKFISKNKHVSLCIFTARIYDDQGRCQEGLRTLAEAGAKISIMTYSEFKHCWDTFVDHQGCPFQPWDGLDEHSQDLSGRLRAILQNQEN
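Read-out is eYFP fluorescence (Ex 488/Em 500-530) from Vif-expressing HeLa A3G-eYFP cells; more signal means A3G escaped Vif-mediated degradation. Cells plated overnight, compound pinned in, incubated overnight at 37 deg C.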
Epigenetic derep = Quantitative High-Throughput Screen for Regulators of Epigenetic Control. murine LDR cells, GFP reporter derepression, 30 h. Potency, µM (series often up to 53.9 µM), for inactives: top-dose GFP activation, most hits filed as activators. hit rate 0.2% among 280,000. AID 1865, 2009; also: potency is read from the fitted curve at half-maximal effect; % of control where 0% means no effect; nearly all actives have a fitted effect of over 60% in size
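Derepression of a silenced CMV-GFP reporter in murine LDR cells is scored by enumerating GFP-positive cells with a laser-scanning microplate cytometer after 30 hours of treatment at 37 C.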
Vif-A3F inh = qHTS for Inhibitors of Vif-A3F Interactions: qHTS; HeLa A3F-eYFP + Vif (tagged APOBEC3F with the HIV-1 protein that degrades it), YFP fluorescence increase; AID 602313, 2012; Potency, µM (highest dose often 46.1 µM), for the others: at the top dose activity, negative = active; hit rate 0.2% among 390,000; also: potency is read from the fitted curve at half-maximal effect; % of control where 0% means no effect; nearly all actives have a fitted effect of over 65% in size
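HeLa cells stably expressing A3F-eYFP plus Vif, plated and incubated overnight at 37 deg C, then exposed to compounds overnight at 37 deg C. Blocked degradation read as raised yellow fluorescence (Ex 488/Em 500-530).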
LDHA inh = qHTS assay for inhibitors of human lactate dehydrogenase; hit rate 0.15% among 480,000; L-lactate dehydrogenase A chain (Homo sapiens), P00338; activity change, % (values are at about 110 or 230 µM); purified LDHA, NADH/diaphorase-resazurin fluorescence; active compounds read low; in the data active = activity change below about -30%; inconclusive = mostly about -25% to -30%;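 also: plate controls were DMSO wells for no effect and wells without enzyme for full effect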
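Remaining NADH was detected by diaphorase (0.133 mg/mL) converting 37 µM resazurin to fluorescent resorufin, read at 0 and 20 minutes. The preceding 5-minute room-temperature reaction used 2 nM LDHA, 0.2 mM sodium pyruvate and 0.06 mM NADH at pH 7.4.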
Active calls of the source: *; ? = inconclusive; · = no result shown. Unless noted, calls follow the shape of the dose curve; as a rule, active = well fitted curve in the direction sought with a large enough effect; inconclusive = small, poorly fitted or top-dose-only effect, or another doubt; inactive = no such curve, though single readings can be large; an effect the other way counts as inactive or inconclusive.

SMILES	Apoferritin bind	Vif-APOBEC3G blk	Epigenetic derep	Vif-A3F inh	LDHA inh
CN(C)C=Nc1c(Br)cc(Br)c2nonc12	-13%	?	?	11µM*	27
CC(C)(C)C1CCC(=NNC(=O)c2ccccc2-n2cccc2)CC1 (configuration not stated)	-12%	0%	0%	3%	0
CC1CCC(NC(=O)C2CCN(c3nc4ccccc4s3)CC2)CC1 (configuration not stated)	-11%	-1%	·	10%	-10
CN(CC(=O)NC(C)(C)C)C(=O)c1cc2cc(Br)ccc2[nH]1	·	·	·	·	4
CCN1c2ccccc2-n2cccc2C12CCN(C(=O)Nc1ccccc1C(F)(F)F)CC2	-3%	-1%	4%	-9%	0
CCOC(=O)c1cc2n(c1/N=C/N(C)C)-c1ccccc1C2=O	171%	?	0%	22µM*	-2
CC(=O)N1N=C(c2ccc(NS(C)(=O)=O)cc2)CC1c1ccc2nccnc2c1 (configuration not stated)	-6%	0%	0%	0%	2
CC1C[N+](=C2C=C(N3CCOCC3)CC(C)(C)C2)CC(C)O1 (configuration not stated)	8%	-12%	-3%	0%	-57*
CCn1c2ccccc2c2cc(NC(=O)c3coc(=O)c(Br)c3)ccc21	-3%	·	7%	·	·
C/C(=N/NC(=O)CSc1nc2ccccc2n1C)c1ccncc1	?	2%	1%	-2%	?
CN1/C(=C\C=C2/C(=O)Oc3ccccc3C2=O)C(C)(C)c2ccccc21	-5%	7%	14µM*	?	-50*
Cc1cc(Nc2cc(Cl)ccc2C)n2nc(-c3ccccc3)nc2n1	?	0%	25µM*	5%	0
O=C(C1=C(O)C(=O)N(CCc2ccccc2)C1c1ccco1)c1ccco1 (configuration not stated)	·	·	·	·	44
COCCn1c(SCc2nc3sc(C(=O)OC)c(C)c3c(=O)[nH]2)nc2ccccc21	-13%	3%	-1%	?	-3
CCCCCCc1c(C)[nH]c2nc3ccccc3n2c1=O	-1%	0%	·	-1%	-6
Cc1ccc(CN(C)C(=O)c2cc3ccc(C(C)C)cc3[nH]2)o1	·	·	·	·	-2
CCOC(=O)COn1c(=O)c(-c2ccc(F)cc2)[n+]([O-])c2ccccc21	8%	-3%	·	5%	-9
Cc1c(C#N)c(O)n(C)c(=O)c1N=Nc1ccc(S(N)(=O)=O)cc1	-22%	1%	1%	?	2
CCN(CC)c1ccc(/C=C/C(=O)c2ccc(Br)cc2)cc1	-2%	?	16%	25µM*	-9
COc1ccc(OC)c(NC(=O)CC2SC(=Nc3ccccc3)N(CCc3ccccn3)C2=O)c1 (configuration not stated)	-6%	4%	0%	1%	2
NCCOc1ccc(C23CC4CC(CC(C4)C2)C3)cc1	11µM*	6%	1%	2%	-12
CCOC(=O)/C=c1/s/c(=C\c2c(OC)ccc3ccccc23)c(=O)n1CC(=O)NCC1CCCO1 (configuration not stated)	·	11µM*	·	?	4
COc1cccc(C2CC(c3ccccc3)=NN2S(=O)(=O)c2ccc(C)cc2)c1OC (configuration not stated)	-8%	?	?	25µM*	-2
CN1CCN(C(=O)C2CCCN(S(=O)(=O)c3ccc(Cl)cc3)C2)CC1 (configuration not stated)	2%	1%	·	4%	-33*
CCN(CC)c1ccc(/C=N/n2c(=S)[nH]nc(C)c2=O)cc1	?	0%	-2%	-2%	-31*
SMILES	Apoferritin bind	Vif-APOBEC3G blk	Epigenetic derep	Vif-A3F inh	LDHA inh
CC(C)CN1C(=O)/C(=C/c2c(N3CCc4ccccc4C3)nc3ccccn3c2=O)SC1=S	-12%	·	4.5µM*	·	·
COc1cccc(CNC(=O)CSCC(=O)Nc2cc(C)on2)c1	·	-3%	·	5%	0
COc1cc(C2CC(=O)c3c(ccc4ccccc34)N2)ccc1O (configuration not stated)	-10%	-6%	-1%	-12%	11
CC(NC(=O)c1cc2c(cc1Cl)N1CCCCCC1=NS2(=O)=O)c1ccc(S(N)(=O)=O)cc1 (configuration not stated)	·	1%	·	3%	-7
CCc1cc2c(N=Nc3c(O)[nH]c4ccccc34)ncnc2s1	-1%	-24%	22µM*	?	-2
O=C1CCN(CCc2ccccc2)CCN1CCO	-4%	-3%	·	-1%	0
CN(C)c1ccc(/C=C/c2ccnc3c(Cl)ccc(Cl)c23)cc1	·	3.5µM*	·	·	1
O=C(c1cccs1)n1nc(-c2ccco2)nc1SCc1ccccc1	28µM*	1%	-4%	0%	2
CCOC(=O)C1=C(O)c2ccccc2C(=O)/C1=C\c1ccc(C)cc1	-19%	?	?	25µM*	128
O=C1c2cccc3c([N+](=O)[O-])ccc(c23)C(=O)N1O	-6%	11µM*	·	5µM*	1
O=C(Nc1ccc(C2=NCCN2)cc1)c1ccc(C(=O)Nc2ccc(C3=NCCN3)cc2)c(Cl)c1	2%	-5%	2%	0%	-33*
C[n+]1ccc(/C=C/c2cc[n+](C)c3ccccc23)c2ccccc21	·	13µM*	·	·	18

Compound activity (PubChem)
